{"source": "PubChem BioAssay AID430", "about": "(Sanford-Burnham Center for Chemical Genomics, 2006)", "note": "Among all 63,000 compounds or so, about 1,100 (1.7%) were called active. The sample holds actives, similar compounds and a random draw of the others, so the mix is not that of the screen. Cut-off read from the data, not from the text of the source: active = cytotoxicity above about 50%; inactive = the rest. Entries with a potency or affinity are not part of this list."}
{"experiment": "cytotoxicity in HPDE-C7 cells, cell-based, fluorescence, HTS (AID 430);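 note: cells exposed to compound for 48 hours before viability readout; 0% = vehicle and 100% = reference cytotoxic drug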", "conditions": "HPDE-C7 pancreatic duct cells viability, at 10 µM, hits give high values"}
{"smiles": "CCOC(=O)CSc1nnc(-c2ccc(S(=O)(=O)N3CCC(C)CC3)cc2)o1", "cytotoxicity": "2% (inactive)"}
{"smiles": "Nc1ccc(N2CCCCC2)cc1N1CCCCC1", "cytotoxicity": "37% (inactive)"}
{"smiles": "CCOC(=O)C1CCN(Cc2ccc(OC)c(C)c2OC)CC1", "cytotoxicity": "2.2% (inactive)"}
{"smiles": "COc1ccc(NC(=O)C2CC(=O)NC(Nc3cccc(C)c3)=N2)cc1", "note": "(stereo unspecified)", "cytotoxicity": "5.9% (inactive)"}
{"smiles": "Cc1nc(-c2ccccc2)cc(=O)[nH]1", "cytotoxicity": "4% (inactive)"}
{"smiles": "N#CC1=C(SCC(=O)c2ccccc2)NC2=C(C(=O)CCC2)C1c1ccco1", "note": "(stereo unspecified)", "cytotoxicity": "54.3% (active)"}
{"smiles": "CCc1nnc(NC(=O)c2cccc(OC)c2)s1", "cytotoxicity": "-1.7% (inactive)"}
{"smiles": "CN1/C(=C\\C(=O)c2ccco2)C(C)(C)c2ccccc21", "cytotoxicity": "-14.9% (inactive)"}
{"smiles": "CCCCNc1cc(C)nc(NCc2ccccc2)n1", "cytotoxicity": "84.4% (active)"}
{"smiles": "CCOc1ccc(-c2nc(N)nc(C)c2-c2ccc(OC)c(OC)c2)c(O)c1", "cytotoxicity": "3.7% (inactive)"}
{"smiles": "CC(NC(=O)c1cc2c(=O)n(C)c3ccccc3c2n1C)c1ccc2c(c1)OCCO2", "note": "(stereo unspecified)", "cytotoxicity": "38.8% (inactive)"}
{"smiles": "O=S(=O)(c1ccc(S(=O)(=O)N2CCCC2)cc1)N1CCCCCC1", "cytotoxicity": "-7.3% (inactive)"}
{"smiles": "O=S(=O)(c1cccc(Cl)c1Cl)N1CCCCC1", "cytotoxicity": "-8.6% (inactive)"}
{"smiles": "CCCCN(CCCC)S(=O)(=O)c1ccc(C(=O)Nc2nnc(COC)o2)cc1", "cytotoxicity": "75.3% (active)"}
{"smiles": "CC1CCCCN1C(=O)CSc1nc2cc3c(cc2c(=O)n1Cc1ccc2c(c1)OCO2)OCO3", "note": "(stereo unspecified)", "cytotoxicity": "0.1% (inactive)"}
{"smiles": "CCOC(=O)c1[nH]c2c(c1C)C(=O)CC(c1ccc(OC)c(OC)c1)C2", "note": "(stereo unspecified)", "cytotoxicity": "-13.8% (inactive)"}
{"smiles": "O=C(Oc1ccc(Cl)c2cccnc12)N1CCOCC1", "cytotoxicity": "10.3% (inactive)"}
{"smiles": "CCN(CC)S(=O)(=O)c1ccc2c(c1)nc(SCC(=O)NC1CC1)n2-c1ccccc1OC", "cytotoxicity": "3.8% (inactive)"}
{"smiles": "COC(=O)CNC(=O)C(Cc1c[nH]c2ccccc12)NC(=O)OC(C)(C)C", "note": "(stereo unspecified)", "cytotoxicity": "-5% (inactive)"}
{"smiles": "O=C(NC1CCCCC1)NC1CCN(S(=O)(=O)c2ccc3c(c2)OCCO3)CC1", "cytotoxicity": "-1.5% (inactive)"}
{"smiles": "CCOc1ccc2ccccc2c1C(=O)N1CCOCC1", "cytotoxicity": "2.5% (inactive)"}
{"smiles": "CCN(C(=O)CCS(=O)(=O)c1ccc(Br)cc1)c1ccc2c(c1)OCO2", "cytotoxicity": "8.6% (inactive)"}
{"smiles": "CCN1CCN(c2ncc(C(=O)Nc3cc(Cl)c(OC)cc3OC)c3ccccc23)CC1", "cytotoxicity": "16% (inactive)"}
{"smiles": "CCCOc1ccc(C2c3c(oc4cc(C)c(C)cc4c3=O)C(=O)N2CCCN(C)C)cc1", "note": "(stereo unspecified)", "cytotoxicity": "-4.2% (inactive)"}
{"smiles": "O=C(Nc1ccc(Cl)cc1)NC1CCCC1Cc1ccco1", "note": "(stereo unspecified)", "cytotoxicity": "55% (active)"}
{"smiles": "CCOC(=O)c1sc(NC(=O)CSc2nc3c(cc2C#N)CCCCCC3)c(C#N)c1C", "cytotoxicity": "79.6% (active)"}
{"smiles": "CCOc1ccc(-c2nnc(SCC(=O)N(CC)CC)n2N)cc1", "cytotoxicity": "-5.3% (inactive)"}
{"smiles": "CC1CCN(C(=O)CNC(=O)Cn2ccc3ccccc3c2=O)CC1", "cytotoxicity": "-13.9% (inactive)"}
{"smiles": "COc1ccc(CN2CN(C(C)C)CSC2=S)cc1", "cytotoxicity": "50.5% (active)"}
{"smiles": "O=C(c1cc2nc(-c3ccco3)cc(C(F)(F)F)n2n1)N1CCCc2ccccc21", "cytotoxicity": "-11.2% (inactive)"}
{"smiles": "O=C(Nc1ccccc1C(=O)N1CCCC1)C1CCN(c2ncccn2)CC1", "cytotoxicity": "-9.4% (inactive)"}
{"smiles": "O=c1c2ccccc2[nH]c(=S)n1CCN1CCN(Cc2ccccc2)CC1", "cytotoxicity": "-3.8% (inactive)"}
{"smiles": "CCOC(=O)c1sc2c(c1C)c(=O)c(C(=O)OCC)cn2CC", "cytotoxicity": "1.7% (inactive)"}
{"smiles": "CCC(C(=O)NC1CCCC1)N(C(=O)Cn1nnc(-c2ccc(OC)c(OC)c2)n1)C1CCCCC1", "note": "(stereo unspecified)", "cytotoxicity": "-12.1% (inactive)"}
{"smiles": "CCN(CC)C(=O)CSc1ncnc2c1nnn2-c1ccc(OC)cc1", "cytotoxicity": "-17.1% (inactive)"}
{"smiles": "Cn1cc(/C=N/n2cnc3sc4c(c3c2=O)CCCC4)c2ccccc21", "cytotoxicity": "21.2% (inactive)"}
{"smiles": "O=C(O)COc1ccc(C(=O)Cc2ccc3c(c2)OCCCO3)c(O)c1", "cytotoxicity": "-8.7% (inactive)"}
{"smiles": "C(=C\\c1ccccc1)/CSc1nnc(-c2cnccn2)n1Cc1ccco1", "cytotoxicity": "-10.9% (inactive)"}
{"smiles": "COc1ccc(S(=O)(=O)n2nc(-c3cc(OC)c(OC)c(OC)c3)cc2N)cc1OC", "cytotoxicity": "-3.7% (inactive)"}
{"smiles": "CCC(=O)Nc1ccc2c(c1)ncn2-c1ccccc1OC", "cytotoxicity": "-35.6% (inactive)"}
{"smiles": "C#CCSC1=C(C#N)C(c2cccs2)C(C(=O)OCC)=C(C)N1", "note": "(stereo unspecified)", "cytotoxicity": "53% (active)"}
{"smiles": "CCc1cc2c(=O)c(-c3ccc4c(c3)OCCO4)coc2cc1OC(=O)c1ccco1", "cytotoxicity": "56.6% (active)"}
{"smiles": "CCCCn1nc(NC(=O)c2cccs2)c2cc3cc(OC)ccc3nc21", "cytotoxicity": "28.9% (inactive)"}
{"smiles": "O=C(Nc1ccccc1)c1ccc(S(=O)(=O)NCc2ccco2)cc1", "cytotoxicity": "-0.2% (inactive)"}
{"smiles": "COc1ccc(C(=O)N(Cc2ccco2)Cc2cc3cc(C)ccc3[nH]c2=O)cc1OC", "cytotoxicity": "4.2% (inactive)"}
{"smiles": "Cc1cc2nc(-c3ccc(SCC(=O)N4CCOCC4)nc3)[nH]c2cc1C", "cytotoxicity": "-15.5% (inactive)"}
{"smiles": "CCn1c(=O)n(CC(=O)Nc2cccc(OC)c2)c(=O)c2ccccc21", "cytotoxicity": "-12.1% (inactive)"}
{"smiles": "c1coc(CNc2nc(N3CCCCC3)nc3ccccc23)c1", "cytotoxicity": "25.2% (inactive)"}
{"smiles": "Cn1c(=Nc2ccc(N3CCOCC3)cc2)ccc2ccccc21", "cytotoxicity": "0.9% (inactive)"}
{"smiles": "COCCn1nnnc1C(c1ccc(OC)cc1OC)N1CCN(c2ccccc2)CC1", "note": "(stereo unspecified)", "cytotoxicity": "-2% (inactive)"}
{"smiles": "O=c1oc2cc(O)ccc2c2oc3cc(O)ccc3c12", "cytotoxicity": "9.7% (inactive)"}
{"smiles": "O=C(CN1CCN(c2ccccn2)CC1)N1c2ccccc2Sc2ccc(C(F)(F)F)cc21", "cytotoxicity": "22.1% (inactive)"}
{"smiles": "C=CCn1c(N)c(C(=O)Nc2ccccc2)c2nc3ccccc3nc21", "cytotoxicity": "66.5% (active)"}
{"smiles": "COc1cc(NCCCC(C)N)c2ncccc2c1", "note": "(stereo unspecified)", "cytotoxicity": "-12.1% (inactive)"}
{"smiles": "COc1ccc(Cn2nnnc2CN2CCOCC2)cc1", "cytotoxicity": "-5.5% (inactive)"}
{"smiles": "Cc1nc(N2CCN(C(=O)c3ccco3)CC2)c2c3c(sc2n1)CCC3", "cytotoxicity": "8.5% (inactive)"}
{"smiles": "c1ccc2oc(NC3=NCN(CC4CCCO4)CN3)nc2c1", "note": "(stereo unspecified)", "cytotoxicity": "-19.3% (inactive)"}
{"smiles": "CCCCS(=O)(=O)C(=C1Nc2ccccc2N1)S(=O)(=O)CCCC", "cytotoxicity": "-0.6% (inactive)"}
{"smiles": "CCn1c(=O)cc(SCC(=O)Nc2cccnc2)c2ccccc21", "cytotoxicity": "-11.6% (inactive)"}
{"smiles": "CC(OC(=O)C1CCCO1)C(=O)NC1CCCC1", "note": "(stereo unspecified)", "cytotoxicity": "5.3% (inactive)"}
{"smiles": "CCOC(=O)c1[nH]c(C)c(C(=O)N2CCN(C(=O)c3ccco3)CC2)c1C", "cytotoxicity": "-21.3% (inactive)"}
{"smiles": "COc1cc(S(=O)(=O)N2CCCC3(CCCCC3)C2)ccc1-n1cnnn1", "cytotoxicity": "78.1% (active)"}
{"smiles": "O=C(Cc1cccs1)N1CCCC(c2nc3c(nnn3Cc3ccc(F)cc3)c(=O)[nH]2)C1", "note": "(stereo unspecified)", "cytotoxicity": "3.7% (inactive)"}
{"smiles": "CN(c1nc(-c2ccccc2)cs1)C1CCS(=O)(=O)C1", "note": "(stereo unspecified)", "cytotoxicity": "4.5% (inactive)"}
{"smiles": "O=C(Nc1nnc(-c2cccs2)o1)c1ccco1", "cytotoxicity": "-23% (inactive)"}
{"smiles": "CC1(C)Cc2noc(N)c2C(C)(C)N1OC(=O)c1ccccc1", "cytotoxicity": "-5.7% (inactive)"}
{"smiles": "Cc1ccc(CCNC(=O)c2coc3nc4ccccc4nc23)cc1", "cytotoxicity": "27.6% (inactive)"}
{"smiles": "CC1(C)Nc2ccc(O)cc2-c2c1ssc2=S", "cytotoxicity": "67.4% (active)"}
{"smiles": "Cn1cc(Cl)c(C(=O)N2CCN(c3ncccn3)CC2)n1", "cytotoxicity": "3.1% (inactive)"}
{"smiles": "COc1ccc(CN(C(=O)CSc2nnc(-c3ccc(F)cc3)o2)c2ccc(F)cc2)cc1", "cytotoxicity": "3% (inactive)"}
{"smiles": "CN1CCN(C(c2cccnc2)c2ccc3cccnc3c2O)CC1", "note": "(stereo unspecified)", "cytotoxicity": "-9.1% (inactive)"}
{"smiles": "COC(=O)COc1ccc(S(=O)(=O)Nc2cc(OC)ccc2OC)cc1", "cytotoxicity": "-2.9% (inactive)"}
{"smiles": "Cc1ccccc1NC(=O)c1c(F)c(F)c(F)c(F)c1F", "cytotoxicity": "-10.5% (inactive)"}
{"smiles": "O=C(Nc1ccc2c(c1)OCO2)C(c1ccc(Cl)cc1)N1CCC2(CC1)OCCO2", "note": "(stereo unspecified)", "cytotoxicity": "4.2% (inactive)"}
{"smiles": "Cc1nn(Cc2ccc(Cl)c(Cl)c2)c(C)c1NC(=O)c1cc(-c2ccc3c(c2)OCO3)on1", "cytotoxicity": "54.7% (active)"}
{"smiles": "Cc1nc(N)sc1-c1csc(Nc2ccccc2)n1", "cytotoxicity": "36.2% (inactive)"}
{"smiles": "CCN(CC)S(=O)(=O)c1cccc(C(=O)N2CCCCC2)c1", "cytotoxicity": "1.9% (inactive)"}
{"smiles": "CC(=O)Nc1sc(N)nc1-c1ccccc1", "cytotoxicity": "3.9% (inactive)"}
{"smiles": "COc1ccc(CCC(C(O)C(F)(F)F)S(=O)c2ccccc2)cc1", "note": "(stereo unspecified)", "cytotoxicity": "-3.4% (inactive)"}
{"smiles": "Cc1ccc(-n2ncc(C(=O)N3CCc4ccccc4C3)c2NC(=O)c2ccco2)cc1C", "cytotoxicity": "71.2% (active)"}
{"smiles": "OC(CCN1CCCC1)(c1ccccc1)C1CCCCC1", "note": "(stereo unspecified)", "cytotoxicity": "8.5% (inactive)"}
{"smiles": "CCN(CC)CCn1c(OC)cc(=O)[nH]c1=O", "cytotoxicity": "-2.5% (inactive)"}
{"smiles": "O=C(Nc1ccccc1)N(CCN1CCOCC1)Cc1ccccc1F", "cytotoxicity": "-7.5% (inactive)"}
{"smiles": "CCN(CC)C(=O)CSc1nc(C)cc(-c2cccs2)c1C#N", "cytotoxicity": "9.8% (inactive)"}
{"smiles": "CCOCCCNS(=O)(=O)c1ccc2c(c1)CCN2C(=O)CC", "cytotoxicity": "-23.1% (inactive)"}
{"smiles": "O=C(c1ccco1)N1CCN(c2nc(C(F)(F)F)nc3c2nnn3Cc2ccccc2)CC1", "cytotoxicity": "11.6% (inactive)"}
{"smiles": "CSc1nc(=NC(C)=O)ss1", "cytotoxicity": "-2% (inactive)"}
{"smiles": "COc1ccc(N2CCN(C(=O)c3ccc(CS(=O)(=O)c4ccc(OC)cc4)o3)CC2)cc1", "cytotoxicity": "-11.6% (inactive)"}
{"smiles": "CC(=O)Nc1ccc(NC(=O)Oc2ccccc2)cc1", "cytotoxicity": "-2% (inactive)"}
{"smiles": "O=C(NC1CCN(C(=O)Nc2ccccc2)CC1)C1CCCCC1", "cytotoxicity": "-8.9% (inactive)"}
{"smiles": "COc1ccc(CCNC(=O)Cn2c(-c3nonc3N)nc3ccccc32)cc1OC", "cytotoxicity": "6.6% (inactive)"}
{"smiles": "Clc1ccc2oc(-c3ccccc3)nc2c1", "cytotoxicity": "-4.4% (inactive)"}
{"smiles": "O=C(CCNC(=O)c1ccc(Br)o1)NCc1ccccc1Cl", "cytotoxicity": "-6.1% (inactive)"}
{"smiles": "COc1ccc(S(=O)(=O)Nc2nc(C(F)(F)F)cs2)cc1", "cytotoxicity": "-2.3% (inactive)"}
{"smiles": "Cc1nnc(SCc2cc(=O)[nH]c(Nc3nc(C)c4ccccc4n3)n2)s1", "cytotoxicity": "-0.8% (inactive)"}
{"smiles": "COc1ccc2c(c1)c1ncnc(N3CCN(Cc4ccc5c(c4)OCO5)CC3)c1n2C", "cytotoxicity": "54.9% (active)"}
{"smiles": "CCOc1ccc(NS(=O)(=O)c2ccc3c(c2)CCN3C(=O)CCC(=O)O)cc1", "cytotoxicity": "-5.5% (inactive)"}
{"smiles": "CCCn1c(NC(=O)c2cccc(S(=O)(=O)N3CCCC3)c2)nc2ccccc21", "cytotoxicity": "61.9% (active)"}
{"smiles": "CCn1c2ccccc2c2cc(C3C(C#N)=C(C)NC(C)=C3C#N)ccc21", "cytotoxicity": "-2.6% (inactive)"}
{"smiles": "COc1ccccc1N1CCN(C(=O)c2cc3c(=O)n(C)c4ccccc4c3n2C)CC1", "cytotoxicity": "29% (inactive)"}
{"smiles": "CCOC(=O)C1CCCN(CCCc2ccccc2)C1", "note": "(stereo unspecified)", "cytotoxicity": "-2.8% (inactive)"}
